Results reported in PubChem BioAssay (Tox21).
A number with no mark means an inactive call. Calls come from the whole dose curve.

Test: qHTS assay to identify small molecule agonists of the sonic hedgehog signaling (Shh) pathway (AID 1259368);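 note: NIH/3T3-derived 3T3Gli1-Luc cells carrying a stable Gli1-driven firefly luciferase reporter; nearly all actives have a fitted effect of over 15% in size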
Settings: NIH/3T3 Gli1-Luc reporter, luciferase, 24 h, active compounds read high; series mostly up to 92.4 µM; activity change: at the top concentration
Source text: National Center for Advancing Translational Sciences [NCATS]
NIH Chemical Genomics Center [NCGC]
U.S. Environmental Protection Agency [EPA]
National Institutes of Environmental Health Sciences [NIEHS]
National Toxicology Program [NTP]
The sonic hedgehog (Shh) pathway is essential for normal embryonic development. Dysregulation of the Shh pathway can cause severe developmental defects in organs. Therefore chemicals that interfere with the pathway are potential developmental toxicants. A cell line designated 3T3Gli1-Luc (DMB/OARSA/CFSAN/FDA, Laurel, MD), a NIH/3T3 derived clone containing stably integrated Gli1-Luc reporter is used to detect chemical interference of the Shh pathway, by changes in the expression of the firefly Luc gene under the control of the Gli1 transcriptional response element. This cell line was used to screen Tox21 libraries for identifying and prioritizing the potential developmental toxicants that interfere Shh pathway.
3T3 Gli1-Luc cells were dispensed at 2,000 per well in 5uL of culture medium into white solid bottom 1536-well plates (Greiner Bio-One, Monroe, NC) using a Multidrop Combi (Thermo Scientific, Waltham, MA) dispenser. The assay plates were incubated at 37 C and 5% CO2 for 4hr, and then 23nL of compounds dissolved in DMSO and positive control were transferred using a Pintool station (Wako, San Diego, CA). The assay plates were incubated at 37C and 5% CO2 for 24hr. For luciferase read, 4uL of Amplite Luciferase reporter gene assay reagent (AAT Bioquest, Inc. Sunnyvale, CA) was added to each well of the assay plates using Flying Reagent Dispenser (FRD, Aurora Discovery, San Diego, CA) and incubated at room temperature for 30min. The luminescence signal was measured using a ViewLux plate reader (Perkin Elmer, Shelton, CT).
% is set by controls: 0 for no effect and ±100 for the full control effect.

Row | Compound | activity change
1 | CCc1cc(C2=C(C(=O)O)N(c3ccccc3C(F)(F)F)S(=O)(=O)c3ccccc32)cc2c1OCO2 | -0.1%
2 | CC(C)(CO)[N+](=O)[O-] | -0.0234%
3 | CN(C)CCN(Cc1ccccc1)c1ccccn1 | 0.57% [at 42.5 µM]
4 | Cc1c(N)cccc1[N+](=O)[O-] | 0.951%
5 | C=CCOc1ccccc1OCC(O)CNC(C)C (stereo not given) | 0.804% [at 42.5 µM]
6 | CCCCCCCCCCCCCCOS(=O)(=O)O | 1.57%
7 | CCCCCCCCO[C@@H]1O[C@H](CO)[C@@H](O)[C@H](O)[C@H]1O | -0.723%
8 | COS(=O)(=O)C(F)(F)F | -4.95%
9 | Cc1ccc(N=Nc2c(O)c(C(=O)O)cc3ccccc23)c(S(=O)(=O)O)c1 | 0.62% [at 42.5 µM]
10 | CC(CC=O)c1ccccc1 (stereo not given) | 0.0119%
11 | O=C(O)C1(C(=O)Nc2ccc(Cl)cc2Cl)CC1 | -2.13%
12 | Clc1ccc2c(c1)CCc1cccnc1C2=C1CCNCC1 | -5.44% [at 42.5 µM]
13 | CNC(=O)CN(CCN(CCN(CC(=O)[O-])CC(=O)NC)CC(=O)[O-])CC(=O)[O-].O.[Gd+3] | 1.68% [at 42.5 µM]
14 | Cc1cccc(C)c1NC(=O)CN(CC(=O)O)CC(=O)O | 0.413% [at 42.5 µM]
15 | CCCCC(CC)COC(=O)CCCCCCCCC(=O)OCC(CC)CCCC (stereo not given) | -2.02%
16 | COC(=O)c1ccc(I)cc1S(=O)(=O)NC(=O)Nc1nc(C)nc(OC)n1 | -1.1%
17 | CC(C)CC(=O)C1C(=O)c2ccccc2C1=O | -7.16%
18 | C=C(C)C(=O)OCCOCC | -1.12%
19 | C[N+](C)(C)CCOC(=O)CCC(=O)OCC[N+](C)(C)C | 0.18% [at 42.5 µM]
20 | Nc1ccc(N)c2c1C(=O)c1ccccc1C2=O | -7.05%

Row | Compound | activity change
21 | CCN(CC)CCOC(=O)C(c1ccccc1)C1CCCCC1 (stereo not given) | 2.09% [at 42.5 µM]
22 | COc1cc(Cl)ccc1Oc1ccc(Cl)cc1Cl | 6.22%
23 | CCOC(=O)COC(=O)c1cc(Oc2ccc(C(F)(F)F)cc2Cl)ccc1[N+](=O)[O-] | 0.0497%
24 | CCCCOC(=O)CCCCCCCC(=O)OCCCC | -0.11%
25 | C/C(=C(\CCOP(=O)(O)O)SC(=O)c1ccccc1)N(C=O)Cc1cnc(C)nc1N | 0.138% [at 8.39 µM]
26 | COc1ccc2cccc(CCNC(C)=O)c2c1 | -1.02% [at 42.5 µM]
27 | CCCCNc1ccc(C(=O)OCCOCCOCCOCCOCCOCCOCCOCCOCCOC)cc1 | 1.04% [at 42.5 µM]
28 | NCC(=O)CCC(=O)O | 1.48% [at 42.5 µM]
29 | c1ccc(CNCCNCc2ccccc2)cc1 | 1.18% [at 42.5 µM]
30 | CC1(c2ccccc2)OC(C(=O)O)=CC1=O (stereo not given) | -0.366% [at 42.5 µM]
31 | CCCCC(CC)COC(=O)COc1ccc(Cl)cc1Cl (stereo not given) | -2.38%
32 | COc1ccc(-c2nc3ccc(C4=NNC(=O)CC4C)cc3[nH]2)cc1 (stereo not given) | 4.41% [at 42.5 µM]
33 | CC(C)(COC(=O)c1ccccc1)COC(=O)c1ccccc1 | 0.453%
34 | CN(C)CCN(Cc1ccc(Cl)cc1)c1ccccn1 | 0.406% [at 42.5 µM]
35 | O=C(OCCCCCCOC(=O)c1ccccc1)c1ccccc1 | 4.64%
36 | O[C@@H](COc1cccc2ncccc12)CN1CCN(C2c3ccccc3[C@@H]3[C@H](c4ccccc42)C3(F)F)CC1 (stereo not given in full) | -4.31% [at 42.5 µM]
37 | CCOC(=O)C(O)c1ccccc1 (stereo not given) | -0.293% [at 42.5 µM]
38 | Cc1cccc(C)c1OCC(=O)N[C@@H](Cc1ccccc1)[C@@H](O)C[C@H](Cc1ccccc1)NC(=O)[C@H](C(C)C)N1CCCNC1=O | -2.34% [at 42.5 µM]
39 | O=C(Cl)c1cc(C(=O)Cl)cc(C(=O)Cl)c1 | -11.8%
40 | Clc1ccc(Cn2c(CN3CCCC3)nc3ccccc32)cc1 | -0.735% [at 42.5 µM]
